Most compounds without a hit are left out; they make up all but 11% or so of the library.
PLK1 PBD block = qHTS for Inhibitors of PLK1-PDB (polo-like kinase 1 - polo-box domain): Primary Screen; Serine/threonine-protein kinase PLK1 (Homo sapiens), P53350; Potency, µM, for inactives: max response, negative = inhibition, actives largely listed as inhibitors; actives 2.8% (n = 360,000); Plk1 PBD binding of FITC phosphopeptide, fluorescence polarization; AID 720504, 2013; note: series mostly up to about 57 µM; % is set by controls: 0 for no effect and ±100 for the full control effect; nearly all actives have a fitted effect of over 65% in size
G9a block = qHTS Assay for Inhibitors of Histone Lysine Methyltransferase G9a. G9a H3K9 monomethylation, AlphaScreen, 2 h. Potency, µM (doses to about 102 µM), for the others: top-dose activity, negative = inhibition, actives largely listed as inhibitors. actives 8.8% (n = 350,000). AID 504332, 2011; note: % is set by controls: 0 for no effect and ±100 for the full control effect; nearly all actives have a fitted effect of over 75% in size
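AlphaScreen read-out: biotin-H3K9 peptide (500 nM) methylation by 20 nM enzyme with 20 uM SAM, 2 h at room temperature after 15 min compound preincubation; anti-monomethyl H3K9 antibody plus donor/acceptor beads, 10 min dark.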
VDR inhibitor = Inhibitors of the vitamin D receptor (VDR): qHTS; Vitamin D3 receptor (Homo sapiens), P11473; VDR-SRC2-3 peptide fluorescence polarization, 2 h; Potency, µM, for inactives: max response, negative = inhibition, hits mostly inhibitors; actives 0.93% (n = 400,000); note: % is set by controls: 0 for no effect and ±100 for the full control effect
Target sequence (P11473 whole entry, looked up): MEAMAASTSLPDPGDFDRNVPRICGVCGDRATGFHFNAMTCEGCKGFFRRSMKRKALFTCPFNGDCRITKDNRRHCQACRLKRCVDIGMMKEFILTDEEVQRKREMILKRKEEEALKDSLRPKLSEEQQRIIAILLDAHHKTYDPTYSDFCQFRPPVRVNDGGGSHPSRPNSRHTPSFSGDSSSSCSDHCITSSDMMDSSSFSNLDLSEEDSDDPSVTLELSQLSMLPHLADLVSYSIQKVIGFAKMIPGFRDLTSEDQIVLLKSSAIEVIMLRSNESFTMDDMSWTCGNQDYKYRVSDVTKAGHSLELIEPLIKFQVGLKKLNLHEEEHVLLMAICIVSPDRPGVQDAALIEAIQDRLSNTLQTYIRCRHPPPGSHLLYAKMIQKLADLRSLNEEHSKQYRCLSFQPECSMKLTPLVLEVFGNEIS
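Signal is fluorescence polarization, reporting how far test compounds block the interaction of VDR with the SRC2-3 coregulator peptide after a 2 h room-temperature incubation.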
HP1b binding inh = HTS for Inhibitors of HP1-beta Chromodomain Interactions with Methylated Histone Tails; Chromobox protein homolog 1 (Homo sapiens), P83916; AlphaScreen HP1-beta / biotin-H3K9me3 peptide binding; Potency, µM (highest dose often 114 µM), without a hit: at the top dose activity change, negative = inhibition, actives largely listed as inhibitors; actives 0.56% (n = 390,000); AID 540317, 2011; note: nearly all actives have a fitted effect of over 70% in size
Target sequence (P83916 whole entry, looked up): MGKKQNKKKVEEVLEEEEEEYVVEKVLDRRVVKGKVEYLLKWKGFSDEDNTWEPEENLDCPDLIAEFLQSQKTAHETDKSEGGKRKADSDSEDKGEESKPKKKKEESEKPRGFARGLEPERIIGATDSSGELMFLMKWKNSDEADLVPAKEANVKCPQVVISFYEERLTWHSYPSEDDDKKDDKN
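HP1-beta protein (50 nM final) preincubated 30 min at room temperature with biotinylated H3(1-18)K9me3 peptide (50 nM) in PBS pH 7.4, 0.01% Tween-20, then compound added for 30 min. AlphaScreen streptavidin donor/nickel chelate acceptor beads (10 ug/mL final), 30 min dark, luminescence read.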
JMJD2A Tudor = qHTS Assay for Inhibitors of JMJD2A-Tudor Domain; Potency, µM (highest dose often 114 µM), for the others: top-dose activity change, negative = inhibition, most hits filed as inhibitors; AID 504339, 2011; actives 4.4% (n = 390,000); Lysine-specific demethylase 4A (Homo sapiens), O75164; AlphaScreen JMJD2A-Tudor / H3K4me3 peptide binding; note: % is set by controls: 0 for no effect and ±100 for the full control effect; nearly all actives have a fitted effect of over 50% in size
BAZ2B inh = qHTS Assay for Inhibitors of BAZ2B | Bromodomain adjacent to zinc finger domain protein 2B (Homo sapiens), Q9UIF8 | AlphaScreen BAZ2B-H3K14Ac peptide displacement | Potency, µM (doses to about 114 µM), for inactives: at the highest dose activity change, negative = inhibition, most hits filed as inhibitors | actives 4.4% (n = 360,000); note: % is set by controls: 0 for no effect and ±100 for the full control effect; nearly all actives have a fitted effect of over 60% in size
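Multi-concentration screen (max 110 uM) measuring displacement of acetylated histone H3 peptide from BAZ2B by AlphaScreen, using 50 nM protein, 50 nM peptide and 10 ug/mL streptavidin donor plus Ni-chelate acceptor beads.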
* hit, by the source's call; ? = inconclusive; · = no result given; ! = a repeat was not active; [ ] = another dose, or the depositor's remark. Calls come from the whole dose curve; as a rule, active = well fitted curve in the direction sought with a large enough effect; inconclusive = small, poorly fitted or top-dose-only effect, or another doubt; inactive = no such curve, though single readings can be large; an effect the other way counts as inactive or inconclusive. Potency is the fitted concentration of half-maximal effect.

SMILES	PLK1 PBD block	G9a block	VDR inhibitor	HP1b binding inh	JMJD2A Tudor	BAZ2B inh
O=C(O)C(S)C(S)C(=O)O (stereo not drawn)	8.4µM*	·	?	?	50µM*	·
Cc1ccc(C(=O)c2c3ccc([N+](=O)[O-])cc3[n+]([O-])n2CCC(N)=O)cc1	-9%	50µM*	-24%	12%	-31%	?
N#Cc1nc(COc2ccc(Cl)cc2Cl)oc1N1CCOCC1	-2%	?	7%	-39%	?	45µM*
COc1cccc(C(=O)C[n+]2cccc3cc(OC)ccc32)c1	-7%	?	4%	40%	-5%	-12%
O=C(CSc1nnc(-c2ccc(C(F)(F)F)cn2)s1)c1ccccc1	-14%	4%	10%	35%	-16%	-14%
N#Cc1c(C#N)c(O)c2ccccc2c1O	13µM*	2µM*	28µM*	-22%	-32%	-34%
O=C(COc1coc(CN2CCc3ccccc3C2)cc1=O)N1CCOCC1	-11%	45µM*	-12%	38%	-4%	0%
COc1cc(/C=C2\CCc3c2nc2ccccc2c3C(=O)O)cc(OC)c1OC	17µM*	14µM*	-26%	-26%	89µM*	45µM*
COc1ccc(S(=O)(=O)CCC(=O)Nc2c(C)cccc2C)cc1	-17%	40µM*	?	36%	-9%	2%
O=C(Nc1c(C(=O)N2CCN(c3ccccc3F)CC2)oc2ccccc12)c1ccc(Br)o1	·	-46%[59 µM]	7%	-16%	-28%	-15%
COc1ccc(-c2nc3c4ccccc4ccn3c2CN2CCCCC2)cc1	4%	40µM*	-9%	-3%	?	?
CN(C)c1ccc(-c2nc(NCCc3cnc[nH]3)c3ccccc3n2)cc1	·	1%[0.501 µM]	-1%	·	·	·
O=C(Cc1c(F)cccc1Cl)NNC(=S)Nc1ccc(S(=O)(=O)Nc2ncccn2)cc1	-7%	28µM*	-8%	41%	-18%	-4%
Cc1nc(-c2ccc(F)cc2)c(CC(=O)N(C)CC(=O)Nc2ccccc2Br)s1	-2%	9%[2.33 µM]	12%	5%	-21%	-3%
Cc1cccc2c(=O)c(Br)c(C)n(Cc3ccccc3)c12	-11%	·	-17%	49%	14%	-7%
CCO[C@@H]1OC(C(=O)N2CCOCC2)=C[C@H](c2ccccc2)[C@H]1CCCO	-3%	-29%[59 µM]	-1%	52%	-10%	-31%
CCCCn1c(N)c(N(CCOC)C(=O)CCCn2c(=O)oc3ccccc32)c(=O)[nH]c1=O	0%	·	-8%	48%	9%	·
Cc1ccnc(NC(=S)NC(=O)c2cncc(Br)c2)c1	0%	0.63µM*	-15%	24%	3%	-39%
CC(C)n1c(CSCc2ccc(Cl)cc2Cl)n[nH]c1=S	?	13µM*	-12%	-5%	-12%[57.1 µM]	?
CC(C)Sc1ncc(Cl)c(C(=O)N(Cc2ccc(N(C)C)cc2)C2CCS(=O)(=O)C2)n1 (stereo not drawn)	·	?	2%	?	56µM*	45µM*
CCCCc1ccc(NS(=O)(=O)c2ccc(N3CCCCS3(=O)=O)cc2)cc1	·	5%[12.7 µM]	5%	21%	-15%	-16%
CC1CN(C(=S)SCC(=O)c2ccc([N+](=O)[O-])cc2)CC(C)O1 (stereo not drawn)	-3%	14µM*	12%	-11%	-26%	?
Cc1cnc(CNc2ncnc3ccc(-c4c(C)noc4C)cc23)cn1	·	-10%[0.501 µM]	-18%	·	·	·
Cc1ccc(NC(=S)N(CCN(C)C)Cc2cccs2)c(C)c1	8.4µM*	40µM*	?	-7%	-5%	-24%
Cc1ccc(S(=O)(=O)N2CCc3c2cc([N+](=O)[O-])cc3[N+](=O)[O-])cc1	-21%	-12%[2.33 µM]	?	?	32µM*	?
SMILES	PLK1 PBD block	G9a block	VDR inhibitor	HP1b binding inh	JMJD2A Tudor	BAZ2B inh
Cc1ccc(Nc2nc(Nc3ccc(C)c(C)c3)nc(N3CCOCC3)n2)cc1C	·	-42%[59 µM]	-23%	13%	-24%	-26%
COc1ccc(C(=O)C(=O)N2CCN(c3ccc(C)cc3)CC2)cc1OC	-3%	·	·	·	·	·
CC(=O)N(C)c1ccc(N=Cc2c(O)ccc3ccccc23)cc1	-13%	4µM*	2%	17%	?	-29%
Cc1cc(C(=O)CCl)c(C)n1-c1ccon1	27µM*	-30%	2%	27%	-15%	-28%
CCCNC(=O)OC[C@H]1O[C@H](CCO/N=C/c2ccc(C(=O)N3[C@H](c4ccc(C)cc4)[C@@H](C)CC[C@H]3C(=O)OC)cc2)C=C[C@@H]1Oc1ccc(OC)cc1	·	71µM*	·	·	·	-36%
Cc1ccc(NS(=O)(=O)c2cc(C(=O)NCCCN(C)C)ccc2Cl)cc1Cl	-4%	79µM*	4%	34%	-7%	6%
COc1ccccc1C(CNC(=O)c1cccc(S(=O)(=O)Nc2ccc(C)cc2)c1)N(C)C (stereo not drawn)	-3%	13%[12.7 µM]	13%	8%	-23%	-12%
O=C(NCc1ccc(Cl)cc1)C(=O)Nc1nccs1	-2%	50µM*	1%	21%	-8%[11.4 µM]	-13%
CCn1c(Cc2ccccc2)nnc1SCC(=O)Nc1ccc(N)cc1	-6%	50µM*	9%	24%	-24%	-25%
COc1cc(/C=C(/C#N)C(=O)NCc2ccccc2)cc(OC)c1OC	-4%	·	-22%	52%	-3%	-2%
Cc1nc2ccccc2n1Cc1n[nH]c(=S)n1-c1ccc(Cl)cc1	-16%	?	21%	46%	-7%	2%
C[C@H](NC(=O)[C@@H](N)Cc1ccc(O)cc1)C(=O)NCC(=O)N[C@H]1CSSC[C@@H](C(=O)O)NC(=O)[C@H](CO)NC(=O)[C@H]([C@@H](C)O)NC(=O)[C@H](Cc2ccccc2)NC(=O)[C@H]([C@@H](C)O)NC(=O)[C@H](CCCCN)NC(=O)[C@@H](Cc2c[nH]c3ccccc23)NC(=O)[C@H](Cc2ccccc2)NC(=O)[C@H](Cc2ccccc2)NC(=O)[C@H](CC(N)=O)NC(=O)[C@H](CCCCN)NC1=O	·	·	9%	·	·	·
COc1ccc(S(=O)(=O)N2CCOCC2)cc1NC(=O)CCc1cc(OC)c(OC)c(OC)c1	-11%	-4%[59 µM]	-2%	11%	-25%	6%
O=C(N/C(=C/C=C/c1ccccc1)C(=O)N1CCCCC1)c1ccc([N+](=O)[O-])cc1	-2%	50µM*	-20%	1%	?	-35%
Cc1[nH]c2ccccc2c1CCO	2%	3%[59 µM]	-2%	9%	-5%	6%
CCc1ccc(Nc2nnc(SCC(=O)Nc3sccc3C(N)=O)s2)cc1	-7%	11µM*	-5%	0%	-33%	?
O=C(c1cncs1)N1CCCC(CNS(=O)(=O)c2cccs2)C1 (stereo not drawn)	8%	-4%	-9%	47%	-1%	-17%
CCN(C(=O)Cc1cccs1)c1nnc(-c2cccnc2)s1	-3%	2.8µM*	12%	34%	-19%	?
CS(=O)(=O)c1ccc2nc(NC(=O)CN3CCC(Cc4ccccc4)CC3)sc2c1	-10%	-1%[2.33 µM]	14%	54%	?	-2%
COc1cc(/C=C/c2nc3ccccc3c(=O)[nH]2)cc(Br)c1O	27%	?	-17%	28%	-8%	?
CCC(CO)Oc1cc(NCc2ccccc2C(F)(F)F)c2ncn(C(C)C)c2c1 (stereo not drawn)	-1%	·	0%	?	45µM*	·
